{
  "source": "PubChem BioAssay AID1275",
  "about": "(Emory University Molecular Libraries Screening Center, 2008)",
  "note": "In all, about 1,000 compounds went through this assay and about 160 (16%) were called active. The rule behind the calls is not given here. Some of the results follow.",
  "data": [
    {"target": "Neutrophil cytosol factor 1 (Homo sapiens) (UniProt P14598)", "sequence (P14598 whole entry, looked up)": "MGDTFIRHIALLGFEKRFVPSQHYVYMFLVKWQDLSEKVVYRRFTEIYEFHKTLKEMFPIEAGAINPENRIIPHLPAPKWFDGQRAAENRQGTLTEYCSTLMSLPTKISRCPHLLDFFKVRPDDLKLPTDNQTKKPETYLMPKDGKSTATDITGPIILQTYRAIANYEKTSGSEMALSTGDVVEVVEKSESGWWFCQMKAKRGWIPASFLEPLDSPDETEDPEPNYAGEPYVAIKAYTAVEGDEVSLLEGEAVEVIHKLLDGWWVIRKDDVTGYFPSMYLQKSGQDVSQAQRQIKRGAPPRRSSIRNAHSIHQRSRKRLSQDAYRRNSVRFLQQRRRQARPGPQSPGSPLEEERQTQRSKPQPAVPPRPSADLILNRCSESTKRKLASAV", "experiment": "p47phox binding inhibitors, dose response, biochemical, NADPH oxidase regulatory subunit, fluorescence polarization (AID 1275)", "conditions": "at 12.5 µM", "values": [
      {"smiles": "O=C1NC(=O)N(Cc2ccc(F)cc2)C(=O)/C1=C\\c1ccc(N2CCCC2)cc1", "percent of control, lower = inhibition": "-40.7 (active)"}
    ]}
  ]
}
